# The list is not random: actives were taken first. Their share in the collection is about 3.2%.
# Rce1 inh – inhibitors of yeast Ras-converting enzyme | yeast membranes, quenched prenylated peptide cleavage fluorescence | AID 2563 | 290,000 compounds, 0.27% hits | calls only | Q03530;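 active = fall in fluorescence gain of 50% or more versus controls, with final raw signal at or below 3038400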
# Kir21 block – blocks the mouse Kir2.1 inward-rectifier potassium channel; B-score at 10 µM; HEK293-Kir2.1, FluxOR thallium flux fluorescence; hits give low values; 310,000 compounds, 0.85% hits; P35561;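 active = fluorescence ratio B-score at or below minus 3 SD of library scores, with starting-brightness B-score within 2 SD, cut at about -4.2 in these data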;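 also: channel flux triggered by added potassium and thallium sulfate stimulus; B-score of peak minus minimum fluorescence over baseline after thallium stimulus; more negative B-score means stronger Kir2.1 block with less thallium influx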
# Target sequence (P35561 whole entry, looked up): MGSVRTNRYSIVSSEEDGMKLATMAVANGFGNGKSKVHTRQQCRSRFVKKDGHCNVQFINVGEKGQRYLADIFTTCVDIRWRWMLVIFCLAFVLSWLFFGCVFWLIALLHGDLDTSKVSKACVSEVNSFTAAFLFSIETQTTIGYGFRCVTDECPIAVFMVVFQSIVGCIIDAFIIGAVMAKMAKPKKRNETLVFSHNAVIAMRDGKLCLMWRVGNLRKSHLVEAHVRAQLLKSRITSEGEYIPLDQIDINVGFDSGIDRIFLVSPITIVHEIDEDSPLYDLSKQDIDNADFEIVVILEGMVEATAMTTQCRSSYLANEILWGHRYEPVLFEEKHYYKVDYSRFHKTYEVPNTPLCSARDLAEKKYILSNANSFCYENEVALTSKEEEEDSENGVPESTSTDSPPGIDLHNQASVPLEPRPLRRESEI
# CHT inh – inhibits the human high affinity choline transporter; Q9GZV3; B-score at 10 µM; CHT-expressing cells, membrane potential dye, choline response; hits give low values; 310,000 compounds, 0.86% hits;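 active = B-score over 3 SD under the library average, and starting fluorescence ratio not unusually high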;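 also: choline stimulus applied at its EC90 after an EC20 pre-addition; B-score computed on integrated fluorescence ratio after choline addition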
# ANO1 block – blocks the mouse calcium-activated chloride channel TMEM16A; Q8BHY3; HEK293 TMEM16A/YFP iodide influx fluorescence, ionomycin; normalized B-score (activity score, 25-100; higher = stronger inhibition) at 10 µM; 310,000 compounds, 1.2% hits; AID 588511;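 active = ratio plate-corrected score three or more library SD toward inhibition, starting fluorescence score within five deviations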;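 also: score derived from kinetic fluorescence span divided by baseline fluorescence per well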
# CHT allo act – allosteric activators of human choline transporter CHT; 310,000 compounds, 0.49% hits; CHT-expressing cells, membrane potential dye, choline EC20; hits give high values; LV-AA mutant CHT in HEK293 cells; B-score at 10 µM;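 active = initial fluorescence not abnormally high and integrated response B-score, plate-corrected, over 3 SD above library mean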
# TMEM16A act – mouse TMEM16A channel activation, primary screen. HEK293 TMEM16A/YFP-H148Q/I152L, iodide quench fluorescence; hits give low values. B-score at 10 µM. 340,000 compounds, 0.3% hits. AID 623877;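 active = fluorescence-ratio B-score plate-corrected deviation score at least 3 library SD below zero, with starting fluorescence score within 5 deviations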;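 also: channel opened by trigger with iodide after compound preincubation; score built on the fluorescence ratio of max minus min over baseline; more negative score means more quench and so TMEM16A activation or potentiation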
# Hits are given with their value; 0 = inactive; - = not tested or not shown; + = active, no number.
SMILES,Rce1 inh,Kir21 block,CHT inh,ANO1 block,CHT allo act,TMEM16A act
CCOC(=O)c1[nH]cnc1C(=O)Nc1ccccc1OC,0,0,0,0,0,0
O=C(N/N=C/c1ccccc1OC(F)F)c1cc(-c2ccncc2)nc2ccccc12,0,0,-6,0,0,0
Cc1ccc(S(=O)(=O)NCC(C)n2nc(C)cc2C)cc1 (stereo not drawn),0,0,0,0,0,0
Cc1cccc(OCC(=O)N(Cc2ccccc2)c2c(N)n(Cc3ccccc3)c(=O)[nH]c2=O)c1,-,-,-,-,-,0
CCc1nnc(NC(=O)c2ccc(Cl)c(S(=O)(=O)N3CCc4ccccc43)c2)s1,0,0,0,100,0,0
Cc1cc(Cl)c2oc(C(=O)N3CCN(c4ccncc4)CC3)c(C)c2c1,0,-5.1,0,0,0,0
Cc1ccccc1OCC(O)CN1CCN(CCN2C(=O)c3cccc4cccc(c34)C2=O)CC1 (stereo not drawn),-,0,0,0,0,0
CC(C)OC(=O)C1OC1(C)c1ccccc1 (stereo not drawn),-,-,-,-,-,0
Cn1c(=O)[nH]c(=O)c2c1nc(N1CCCC1)n2CCCSc1nnnn1-c1ccccc1,0,0,0,0,0,0
O=C(NCC(=O)N(c1ccccc1)C(C(=O)NC1CCCC1)c1ccncc1)c1ccco1 (stereo not drawn),0,0,0,0,0,-16
CNC(=S)Nc1ccc(Cc2ccncc2)cc1,0,0,0,0,0,0
O=C(COC(=O)c1ccc(O)cc1O)Nc1ccc2c(c1)OCCO2,-,-,-,-,-,-28
O=S(=O)([O-])CCC[n+]1c(/C=C\Nc2ccccc2)oc2ccc(-c3ccccc3)cc21,0,0,-,-,-,-
COc1cccc(-n2c(C)c(C(C)=O)c(C(C)=O)c2C)c1,0,0,0,0,0,-13.2
CCC(NC(=S)NCc1ccc(F)cc1)c1ccccc1 (stereo not drawn),0,-7.42,0,0,0,0
Cc1cc(C(=O)N[C@H](c2ccccc2)[C@@]2(C)C[C@@H]2[C@@H](C)C(=O)Nc2ccc3ccccc3c2)n(C)n1,+,0,0,0,0,0
CCN1CCN(c2cc(C)c3cc(NC(=S)N4CCN(c5ccc(F)cc5)CC4)ccc3n2)CC1,0,0,0,0,0,0
CCn1cc(SCC(=O)NC2CCCC2)c2ccccc21,0,-4.8,0,0,0,0
O=C(COC(=O)Cc1ccsc1)Nc1ccc(F)cc1Cl,-,-,-,-,-,0
Cc1cc2c(cc1C)CN(c1ccccc1)C2,0,0,0,0,0,0
O=C(Nc1ccc(SC(F)(F)F)cc1)c1ccccn1,-,0,0,0,0,0
Cc1ccc(N2CC(C(=O)OCc3nnc(-c4ccccc4)o3)CC2=O)cc1 (stereo not drawn),-,0,0,0,0,0
COc1cc(NC(=O)c2ccc(=O)[nH]n2)cc(OC)c1OC,0,0,0,0,0,0
CC(C)(C)NC(=O)NC(=O)CN1CCN(c2ncc(C(F)(F)F)cc2Cl)CC1,0,0,0,25,0,0
FC(F)(F)c1cccc(NC(=S)Nc2ccc(Cl)c(Cl)c2)c1,0,0,0,0,0,0
SMILES,Rce1 inh,Kir21 block,CHT inh,ANO1 block,CHT allo act,TMEM16A act
CC(=O)c1ccc(NC(=S)NC(C)c2ccc(Cl)cc2Cl)cc1 (stereo not drawn),0,0,0,100,0,0
CCc1cc(OCCCCNCc2ccccc2)ccc1Cl,0,-11,0,0,0,0
CCN(CC)c1ccc(/C=N/NC(=S)NCc2ccc(OC)cc2)cc1,+,0,0,0,0,0
Cc1cccc(NC(=O)COC(=O)CCc2c[nH]c3ccccc23)c1C,-,-,-,-,-,0
O=C(Nc1ccc(Cl)cc1)Nc1ccccc1NS(=O)(=O)c1cccs1,0,0,0,100,0,0
CCN(CC)CCSc1nc2ccccc2c(=S)n1-c1ccccc1,0,0,0,0,6.6,-
CCN(CC)C1Oc2cc3c(cc2C(c2cc(OC)c(OC)c(OC)c2)C1C)OCO3 (stereo not drawn),-,-,-,-,-,0
CCOC(=O)Cc1nn(Cc2nc(-c3ccc(C#N)cc3)cs2)c(=O)c2ccccc12,0,0,0,25,0,0
Cc1ccc(C(=O)N2CCN(c3ccc(C(F)(F)F)cn3)CC2)cc1,0,0,0,0,0,0
CCCCC1CCC(C(=O)Nc2ccc(N3CCOCC3)cc2N2CCOCC2)CC1 (stereo not drawn),-,-,-,-,-,0
COc1cc(Cl)c(C)cc1NC(=O)CSc1ccc(C)cc1,0,0,0,0,0,0
FC(F)(F)c1cccc(OCc2nnc3n2CCC3)c1,0,0,0,0,0,0
N=C(N)SCc1cn(-c2ccccc2)nc1-c1ccc(Br)cc1,0,-7,-,-,-,0
Cc1cc(N2CCN(C(c3ccccc3)c3ccccc3)CC2)n2ncnc2n1,+,0,0,0,0,0
CC1CCCN(CCCNC(=O)c2ccc(N3CCCC3=O)cc2)C1 (stereo not drawn),0,0,0,0,0,0
Cc1cccc(OCC(=O)Nc2ccccc2N2CCCCC2)c1,0,0,0,0,0,0
Cc1ccc(-n2[nH]c(C)c(/C=N/NC(=O)c3ccc([N+](=O)[O-])cc3)c2=O)c(C)c1,0,0,0,0,7.5,-
CCOC(=O)c1c(CN2CCN(CCO)CC2)n(-c2ccccc2)c2cc(Br)c(O)cc12,0,0,0,0,0,0
CCCC(C(=O)OCC)P(=O)(c1ccccc1)c1ccccc1 (stereo not drawn),0,0,0,0,0,0
Cc1ccc(O)c(CNc2cnc3ccccc3c2)c1,+,0,0,25,0,0
Cc1ccc2nc(C)c3c(c2c1)N(c1ccc(F)cc1)CC3,0,-5.3,0,0,0,0
O=c1oc2ccccc2cc1-c1nc2ccccc2o1,0,0,0,0,0,0
CCCn1c(=O)c2[nH]c(-c3ccc(S(=O)(=O)O)cc3)nc2n(CCC)c1=O,-,-,0,0,0,0
CSc1ccc(/C=C/C(=O)OCC(=O)NC(C)C)cc1,+,0,0,0,0,0
CC(C)Cn1c(-c2ccco2)n[nH]c1=S,0,0,0,25,0,0
SMILES,Rce1 inh,Kir21 block,CHT inh,ANO1 block,CHT allo act,TMEM16A act
CS(=O)(=O)N1CCc2cc(-c3csc(NC(=O)Cc4ccccc4)n3)ccc21,0,0,0,25,0,0
O=C(NCC(c1cccs1)N1CCOCC1)c1ccccc1NS(=O)(=O)c1cccc([N+](=O)[O-])c1 (stereo not drawn),0,0,0,0,0,0
Cc1ccc(NC(=S)NC(=O)C2CCC2)cc1C,0,0,0,0,0,0
O=C1Nc2ccccc2C(=O)N2[C@H](c3cccc(Br)c3)[C@@H]3C(=O)N(Cc4ccccc4)C(=O)[C@@H]3[C@H]12,0,0,0,0,0,-7.1
N#CC(c1ccc(Cl)cc1)c1ccc2c(C(F)(F)F)cc(C(F)(F)F)nc2n1 (stereo not drawn),0,0,0,100,0,0
COC(=O)c1ccc2c(=O)n(CCN3CCOCC3)c(SCC(=O)Nc3ccc(OC)cc3OC)nc2c1,0,0,0,0,0,0
COc1cccc(/C=C2\Oc3cc(OCC(=O)N4CCCC4)ccc3C2=O)c1OC,0,0,0,0,0,-38
C=CC[n+]1c(/C=C2\C=Cc3cc(C)ccc3N2CC)ccc2ccccc21,0,-6.5,0,0,0,0
O=C(NCC(c1cccs1)N1CCc2ccccc21)c1ccccc1 (stereo not drawn),0,0,0,0,0,0

# Assay outcomes from PubChem BioAssay.
